The list is not random: actives were taken first. Their share in the collection is about 3.8%.
DAT uptake mod – changed human dopamine transporter uptake under cocaine IC80 | Q01959 | LLC-PK1 hDAT cells, [14C]-dopamine uptake with cocaine IC80; actives deviate in either direction | B-score at 10 µM | 1.3% of 110,000 active | AID 449768;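 active means Z score or B-score, a plate-position-corrected score, falls beyond the plate's 99.7% confidence bounds, in either direction; inactive means both scores lie inside the 99.7% bounds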;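 further: scored against the spread of the other compound wells on the same plate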
ERa coact pot – enhances coactivator binding to human estrogen receptor alpha. coactivator binding (% of control), % at 25.6 µM. P03372. TR-FRET ERalpha-LBD/SRC-Cy5 coactivator binding, 2 h; 100 = basal binding, no effect. 1.3% of 86,000 active. AID 639; in the data active means activity above about 200%;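 further: binding measured in presence of low estradiol as agonist stimulus; 0% = peptide alone without receptor and 100% = receptor with peptide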
Target sequence (P03372 whole entry, looked up, the tested form may be a part): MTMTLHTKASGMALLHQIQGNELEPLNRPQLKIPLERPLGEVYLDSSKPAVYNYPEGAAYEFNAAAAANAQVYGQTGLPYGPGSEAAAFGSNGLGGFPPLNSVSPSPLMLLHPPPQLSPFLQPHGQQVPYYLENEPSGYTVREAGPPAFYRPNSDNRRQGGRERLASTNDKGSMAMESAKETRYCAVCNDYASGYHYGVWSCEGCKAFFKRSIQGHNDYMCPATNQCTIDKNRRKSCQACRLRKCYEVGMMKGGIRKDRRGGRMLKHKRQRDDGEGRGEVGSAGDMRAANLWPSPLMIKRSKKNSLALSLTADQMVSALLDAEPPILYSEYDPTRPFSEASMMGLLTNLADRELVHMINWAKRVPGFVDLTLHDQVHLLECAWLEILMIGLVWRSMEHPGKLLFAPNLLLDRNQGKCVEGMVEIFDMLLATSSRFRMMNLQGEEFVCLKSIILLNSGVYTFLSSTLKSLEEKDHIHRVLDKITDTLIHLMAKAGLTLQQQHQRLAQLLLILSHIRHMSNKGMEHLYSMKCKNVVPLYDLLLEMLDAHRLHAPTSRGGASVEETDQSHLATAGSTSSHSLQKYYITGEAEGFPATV
ERb SRC1 inh – blocks coactivator binding to human estrogen receptor beta; inhibition, % at 25.6 µM; 1.3% of 86,000 active; Q92731; TR-FRET ER-beta LBD / SRC1-Cy5 peptide binding; receptor agonist-loaded with 1 µM estradiol;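 active means compounds whose percent inhibition of the receptor-coactivator binding signal exceeds about 50% in the single-dose screen, limit read from the data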;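 further: 0% = receptor plus peptide wells without compound and 100% = peptide-only wells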
ERa SRC1 inh – blocks coactivator binding to human estrogen receptor alpha; P03372; TR-FRET ER-alpha LBD / SRC-1 peptide, estradiol-bound; inhibition, % at 25.6 µM; 1.7% of 86,000 active; in the data active means inhibition above about 50%;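 further: 0% = receptor plus peptide control and 100% = peptide only without receptor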
MT1-MMP txn act – activates MT1-MMP transcription; HT1080 MT1-MMP promoter luciferase reporter, luminescence, overnight; active compounds read high; activation factor at 10 µM; 0.16% of 86,000 active; AID 750;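 active means activation factor of at least 2 for MT1-MMP transcription at 10 µM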
The depositor's hits bear a star; / = no result given; [ ] = remark or other dose.

SMILES	DAT uptake mod	ERa coact pot	ERb SRC1 inh	ERa SRC1 inh	MT1-MMP txn act
Cc1cc2n(c1)CCn1c(C)ccc1-2	1.8	9	52*	91*[fluorescence artefact?]	1.2
CCOC(=O)N1CCN(C(=O)Cn2cc3c(n2)CCCC3)CC1	-7.9*	91	2	-2	1.1
N#Cc1ccc(C(=O)NCC(c2ccco2)N2CCCCC2)cc1 (stereo not drawn)	2*	99	-8	-10	1.3
COc1ccc(N2CSC3=C(C#N)C(c4cc(OC)c(OC)cc4OC)CC(=O)N3C2)c(OC)c1 (stereo not drawn)	-1.6	101	-10	55*[fluorescence artefact?]	1.1
N=C1C(c2nc(-c3ccc(F)cc3)cs2)=C(O)CN1CCCN1CCOCC1	0.75	92	-1	-3	1.1
Cc1nc(NCc2ccco2)c2c(C)c(C)sc2n1	-1	111	-4	2	1
COc1ccc(-n2ncc3c(SCC(=O)N4CCN(c5ccccc5OC)CC4)ncnc32)cc1	/	98	18	30	1
O=c1c(Sc2ccccc2)c(C(F)(F)F)[nH]n1-c1ccccc1	-2.2*	102	10	-2	1.2
O=C(Nc1ccc(-c2nc3ncccc3o2)cc1)c1ccc(Br)o1	-0.88	269*[fluorescence artefact?]	-10	41	1.2
Cc1cc(=O)oc2cc(OCC(=O)N3CCOCC3)ccc12	-0.65	71	6	0	0.9
COc1cc(C2C(C(=O)c3ccco3)=C(O)C(=O)N2CCc2ccccc2)ccc1O (stereo not drawn)	-3.3*	110	-12	-10	1
O=C(Nc1nnc(C2CCCCC2)s1)c1cccs1	0.95	111	-6	-23	1.2
O=C(COC(=O)Cc1ccsc1)NCC1CCCCC1	-0.48	/	/	/	/
CCOC(=O)C1=C(O)/C(=C\c2ccc(CNC(=O)C(=O)Nc3ccccc3)o2)N=C1C	-0.91	38	72*	81*	/
COCCSc1ccccc1C(=O)Nc1cccnc1	-2	68	-12	1	1
CCOc1ccc(NCc2nnc(SCc3ccccc3Cl)n2-c2ccccc2)cc1	-12*	/	/	/	/
COC(C/C=C\C(=O)[C@@H](C)OCc1ccccc1)OC	-0.88	/	/	/	/
CCCn1c2ccccc2c2nnc(SCC(=O)Nc3cc(C)on3)nc21	-0.072	102	6	0	1
O=C(CSc1nnnn1-c1cccc(F)c1)Nc1nc2ccccc2s1	0.61	298*	17	55*[fluorescence artefact?]	1.2
CC(=O)NC12CC3CC(C1)CC(C(=O)OCC(=O)Nc1ncc(Cl)c(C)c1Cl)(C3)C2	0.16	49	60*	74*[fluorescence artefact?]	1.1
CCc1ccc(N(C(=O)c2ccco2)C(C(=O)NC2CCCC2)c2ccco2)cc1 (stereo not drawn)	-0.01	100	-11	1	1.3
Cc1cc(-c2nnc3sc(-c4ccc(Cl)cc4Cl)nn23)n[nH]1	-0.79	360*	25	23	1.1
CC1CN(c2nc3ccccn3c(=O)c2/C=C(\C#N)S(=O)(=O)c2ccccc2)CC(C)O1 (stereo not drawn)	-0.44	108	0	-2	1.1
C#Cc1ccc([C@H]2C=C(C(=O)N3CCOCC3)O[C@@H](OCC)[C@@H]2CCCO)cc1	0.17	/	/	/	/
Cc1cc(C(=O)O)ccc1-n1c(C)ccc1C	-0.93	22	49	57*	1.2
SMILES	DAT uptake mod	ERa coact pot	ERb SRC1 inh	ERa SRC1 inh	MT1-MMP txn act
O=C(NCCc1ccccc1)c1ccc2nc(-c3ccco3)c(-c3ccco3)nc2c1	-1.2	27	88*[fluorescence artefact?]	86*[fluorescence artefact?]	1.1
O=c1c2c3nc4ccccc4nc3n(-c3ccc4c(c3)OCCO4)c2ncn1CC1CCCO1 (stereo not drawn)	/	42	39	69*	1
Cc1ccc(C(=O)NCCc2csc(C)n2)cc1	2.6*	116	6	-2	/
COCCN1C(=O)N[C@@H](c2ccco2)C(C(C)=O)=C1C	0.37	/	/	/	/
CCCSc1nc2c(cnn2-c2ccc(Cl)cc2)c(=O)[nH]1	0.0074	/	/	/	0.9
COC(=O)c1ccc(C(NC(=O)OCc2ccccc2)/C(I)=C/[C@@H](C)C(=O)NCC2CC2)cc1 (stereo partly drawn)	/	/	/	/	1.1
CC(C)Cc1nc(N2CCC(C(N)=O)CC2)c2nnn(Cc3ccccc3)c2n1	0.37	132	-1	-3	1.2
CCCCC1=CC2=CC(=O)C(C)(OC(=O)c3cnc4ccccc4n3)C(=O)C2=CO1 (stereo not drawn)	0.15	/	/	/	/
COc1ccc2nc3sc(C(=O)NCc4cccs4)c(N)c3cc2c1	1	90	19	54*[fluorescence artefact?]	1.1
O=S(=O)(Nc1nccs1)c1cc(Cl)ccc1Cl	-1.3	51	51*	56*	1.2
O=C(c1ccc(NC2=NC3CS(=O)(=O)CC3S2)cc1)N1CCN(Cc2ccccc2)CC1 (stereo not drawn)	-0.02	103	-5	93*[fluorescence artefact?]	/
CCOc1ccccc1NC(=O)Cn1nnc(-c2ccc(OCC)c(OCC)c2)n1	-0.025	107	27	53*[fluorescence artefact?]	1.2
COC(=O)c1ccc(CSc2nc3c(cnn3-c3ccc(F)cc3)c(=O)[nH]2)o1	0.44	517*	21	-21	1.1
CC(C)c1nnc(N2C(=O)c3oc4ccccc4c(=O)c3C2c2ccco2)s1 (stereo not drawn)	0.14	/	/	/	1
O=C1C(Cl)=C(NC2CCc3ccccc32)C(=O)c2ncccc21 (stereo not drawn)	/	/	/	/	1.1
CCCSc1nc(C)c(-c2csc(C(C#N)=C3CCCC3)n2)cc1C#N	-0.47	78	49	69*	1.1
O=c1nc2n(c3ccc(Br)cc13)CCS2	-0.54	104	-3	6	1.3
CCSc1nnc2n(-c3ccc(OC)cc3)c(=O)c3c4c(sc3n12)CCCC4	-8*	119	4	24	1.2
Cc1ccc2nc(N3CCN(S(=O)(=O)c4ccc5c(c4)OCCO5)CC3)c(C#N)cc2c1	0.03	258*[fluorescence artefact?]	56*[fluorescence artefact?]	49	1.1
CCOC(=O)c1cccc(NC(=O)c2ccco2)c1	-0.18	105	-1	-7	1.3
Cn1cccc1/C=N/n1cnnc1	2.8*	123	-3	1	1
CC1CN(Cc2cc(=O)n3ccsc3n2)CC(C)O1 (stereo not drawn)	-0.49	102	-1	11	1.1
CN1CCN(c2ccccc2NC(=O)c2ccc(OCc3ccccc3)cc2)CC1	2.6*	104	-4	0	1.1
COc1ccc(-c2nc(Cn3c(SCc4ccc(F)cc4)nc4ccncc43)c(C)o2)cc1OC	3.1*	188	27	42	/
COC(=O)c1c(C)[nH]c(C)c1C(=O)c1ccccc1Cc1ccccc1	0.41	/	/	/	/
CCCn1c(SCC(=O)Nc2sc(C)c(C)c2C(=O)OC)nc2c1c(=O)n(C)c(=O)n2C	/	246*	47	51*	1.2
O=C(CCCCCn1c(=S)[nH]c2ccc(Br)cc2c1=O)NCC1CCCO1 (stereo not drawn)	-0.45	116	30	52*[fluorescence artefact?]	1
CCOc1ccccc1NC(=O)N1CCC(NC(=O)c2ccccc2C)CC1	0.073	63	32	17	1.1
COc1ccc(N2CSC3=C(C#N)C(c4cccs4)CC(=O)N3C2)cc1 (stereo not drawn)	-1.3	69	41	54*[fluorescence artefact?]	1.1
Cc1ccc(C2=NOC(C)(c3nnc(Cc4ccccc4)o3)C2)cc1 (stereo not drawn)	-0.088	/	/	/	/

Screens as filed in PubChem.
